Screening results deposited in PubChem BioAssay by National Center for Advancing Translational Sciences (NCATS).
Pol beta inh = DNA polymerase beta (human) inhibition | P06746 | Pol beta primer extension/strand displacement, fluorescence kinetic | Potency, µM (top dose mostly 114 µM), usual class: inhibitors | 340,000 compounds, 1.3% hits | AID 485314
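Kinetic readout of DNA synthesis with strand displacement by Pol beta. Compound and 10 nM enzyme sit 15 min at room temperature; 50 nM substrate starts the reaction, read immediately and at 10 min.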
Pol eta inh = DNA polymerase eta (human) inhibition; Q9Y253; recombinant Pol eta, fluorescent DNA replication assay; Potency, µM (top dose mostly 114 µM), actives largely listed as inhibitors; 390,000 compounds, 1.2% hits
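Fluorescent replication assay: 50 nM final substrate added after a 15 min room-temperature compound preincubation with 10 nM enzyme. Signal taken at 0 min and again at 10 min.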
WRN helicase inh = WRN helicase (human) inhibition. Q14191. WRN helicase unwinding, fluorescent forked duplex, kinetic. Potency, µM (doses to about 114 µM), usual class: inhibitors. 360,000 compounds, 0.46% hits; also: nearly all actives have a fitted effect of over 55% in size
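Primary qHTS, 1536-well format. 20 nM WRN + compound, 15 min RT; start with 100 nM forked fluorophore/quencher duplex, 2 mM ATP (final); kinetic read ex 525/em 598 nm.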
PI5P4Ka inh = PI5P4K alpha (human) kinase inhibition | P48426 | PI5P4Kalpha enzyme, ADP-Glo luminescence, 60 min; stronger effect = lower value | max response, % | 330,000 compounds, 1.2% hits | AID 652105; active = max response of -50% or lower; inconclusive = between -30% and -50%; inactive = -30% or higher; also: value at the top dose of about 77 µM
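qHTS, 1536-well: enzyme/substrate mix, compound by pin tool, 5 microM ATP final; RT 60 min; ADP-Glo reagents 1 (45 min) then 2 (30 min); luminescence.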
POLI inh = blocks human DNA polymerase iota activity. Q9UNA4. Pol iota fluorescent replication assay, 10 min. Potency, µM (doses to about 115 µM), most hits filed as inhibitors. 390,000 compounds, 1% hits. AID 588590
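Fluorescent replication assay read twice, at 0 min and 10 min after adding 50 nM (final) substrate. Enzyme (10 nM) and compounds were first incubated 15 min at room temperature; enzyme-free buffer wells were negative controls.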
POLK inh = DNA polymerase kappa (human) inhibition; Q9UBT6; purified Pol kappa, fluorescent DNA synthesis assay, 10 min; Potency, µM (doses to about 107 µM), usual class: inhibitors; 400,000 compounds, 0.53% hits; AID 588579
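Enzyme at 10 nM met test compounds for 15 min at room temperature. Substrate addition (50 nM final) began the reaction, which was monitored by fluorescence at 0 and 10 min.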
Numbers stand for hits; i = inactive; ? = inconclusive; nt = no result given; [ ] = dose if it differs, or a comment. Hits are enriched below; roughly 2.8% of the tested compounds scored in any of these assays. Unless noted, calls follow the shape of the dose curve; as a rule, active = well fitted curve in the direction sought with a large enough effect; inconclusive = small, poorly fitted or top-dose-only effect, or another doubt; inactive = no such curve, though single readings can be large; an effect the other way counts as inactive or inconclusive.

SMILES | Pol beta inh | Pol eta inh | WRN helicase inh | PI5P4Ka inh | POLI inh | POLK inh
Cc1c2cnn(-c3ccccc3)c(=O)c2c(C)n1C(C)C(=O)Nc1ccccc1C(F)(F)F (centres undefined) | i | i | nt | nt | i | i
COc1ccc(-n2c(=O)c3ccc(C(=O)NCc4ccc(C)cc4)cc3n(CC(=O)Nc3cccc(F)c3)c2=O)cc1 | i | i | nt | nt | i | i
COc1ccc(NC(=O)C2CCN(S(=O)(=O)c3ccc4c(c3)CCCC(=O)N4)CC2)cc1Cl | i | i | nt | nt | i | i
O=C(O)COc1ccccc1/C=N/NC(=O)COc1ccc(-c2ccccc2)cc1 | ? | 50µM | ? | i | i | i
Cc1ccc(S(=O)(=O)NNC(=O)c2cccs2)c(C)c1 | i | i | i | i | i | i
O=[N+]([O-])c1ccc(-[n+]2ccc3ccccc3c2)c([N+](=O)[O-])c1 | nt | i | i[11.6 µM] | ? | ? | 79µM
C#CCOCCOCCOCCNc1nc(N2CCN(C(=O)C(Cc3cc4ccccc4[nH]3)n3cc(C(N)Cc4ccc(O)cc4)nn3)CC2)nc(N2CCN(C(=O)C(Cc3cc4ccccc4[nH]3)n3cc(C(N)Cc4ccc(O)cc4)nn3)CC2)n1 (centres undefined) | i | i | i | -92 | i | i
CCN(CC)c1ccc2cc(-c3nc4ccccc4[nH]3)c(=O)oc2c1 | ? | ? | i | i | i | i
Cc1cc(NS(=O)(=O)c2ccc(Nc3nc(-c4ccc(C)c(C)c4)cs3)cc2)no1 | ? | ? | ? | ? | i | i
Oc1cccc(-c2sc3ccccc3c2-c2ccc(OCCN3CCCCC3)cc2)c1 | nt | nt | i | i | nt | nt
O=C(/C=C/c1ccc(-c2ccccc2)cc1)NCc1cccnc1 | 50.1µM | i | i | i | ? | i
CC1CC(C)CN(C(=O)c2cccc(S(=O)(=O)Nc3cc(C(F)(F)F)ccc3Cl)c2)C1 (centres undefined) | 56µM | i | i | i | i | i
COc1cc2nc(N3CCCN(C)CC3)nc(Nc3ccncc3)c2cc1OC | nt | nt | nt | nt | 20µM | i
CC1(C)Cc2c(c(-c3ccco3)[nH]c(=O)c2C#N)CS1 | 28.2µM | ? | i | i | 28.2µM | i
O=S(=O)(NCCc1csc2nc(-c3ccc(Cl)cc3)nn12)c1ccc(Oc2ccccc2)cc1 | i | i | nt | nt | i | i
COc1ccccc1-c1nnc(SCCOc2ccccc2C)o1 | i | nt | nt | nt | i | i
CN(C)c1ccc(C=c2c3cc(O)ccc3n3c2cc(-c2ccccc2)[n+]3C)cc1 | nt | ? | 17.8µM | -53.7 | 50.1µM | ?
O=c1[nH]c(SCc2ccc(Br)cc2)nc2c1CCCC2 | i | nt | nt | nt | i | i
Cn1cnnc1Sc1ccc(/C=C/C(=O)c2ccc(O)cc2)cc1[N+](=O)[O-] | i | 50µM | i | i | ? | i
O=C(NCc1ccco1)c1cc2c(s1)CSC2 | 14µM | 20µM | 18µM | nt | ? | 11µM
C[C@H](NS(=O)(=O)c1ccc(Cl)c(Cl)c1)C(=O)OCc1cc(=O)n2cc(Br)ccc2n1 | 14µM | ? | i[11.6 µM] | i | ? | i
O=[N+]([O-])c1cc2oc3c(c2c(C=NCc2ccccc2)c1O)CCCC3 | i | ? | i[11.6 µM] | -50.4 | i | i
Cc1nnc(-c2cccc(Br)c2)c2cn(-c3ccccc3)nc12 | i | i | i | nt | i | i
Cn1c(SCC(=O)c2ccc3c(c2)Cc2ccccc2-3)nnc1-c1cccc(N)c1 | 0.16µM | ? | i | ? | i | i
O=C1C(F)=CC(COC(c2ccccc2)(c2ccccc2)c2ccccc2)OC1n1cc(F)c(=O)[nH]c1=O (centres undefined) | nt | 50.1µM | ? | ? | ? | i
SMILES | Pol beta inh | Pol eta inh | WRN helicase inh | PI5P4Ka inh | POLI inh | POLK inh
O=C(CCS(=O)(=O)c1ccccc1)Nc1ccc2c(c1)OCO2 | 11.2µM | i | i | ? | ? | ?
O=C(Cc1ccc(OCc2ccccc2)cc1)NO | nt | nt | nt | nt | i | i
C=CCn1c(C)cc(C(=O)Cn2c(C(C)O)nc3ccccc32)c1C (centres undefined) | i | i | i | i | i | i
CC(CCc1ccco1)NC(=O)c1cccc2c1C(=O)N(C1CCCCC1)C2 (centres undefined) | ? | i | i | i | i | i
CC(=O)Nc1ccc(/C=C/c2ccncc2)cc1 | nt | nt | nt | nt | i | i
Nc1cc(C(=O)O)c(Oc2ccc(Cl)cc2Cl)cc1C(=O)O | 22µM | ? | i | i | i | i
